697 NFkB inh = lowers PMA/ionomycin-induced NF-kB signal in 697 B cells | inhibition, % at 4 µM | AID 435022 | 697 B-cell NF-kB luciferase reporter, 16 h | 0.33% of 330,000 active; in the data active = inhibition above about 35%
Jurkat NFkB inh = lowers PMA/ionomycin-induced NF-kB signal in Jurkat cells | 0.53% of 330,000 active | inhibition, % at 4 µM | PMA/ionomycin-induced NF-kB luciferase reporter, luminescence; in the data active = inhibition above about 50%
aSyn UTR inh = 5' untranslated region of α-synuclein, MLPCN primary screen. 0.82% of 300,000 active. alpha-synuclein 5'UTR reporter, inhibitor activity. AID 1813. inhibition, % (tested at 7.5 µM); in the data active = inhibition above about 60%;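 note: H4 neuroglioblastoma cells stably carrying SNCA 5'UTR luciferase fusion; 0% = DMSO wells and 100% = positive control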
Mdm2-MdmX inh = human Mdm2/MdmX binding inhibition. O15151+Q00987. SaOS-2 split-luciferase Mdm2/MdmX complementation, luminescence. inhibition, % at 8 µM. 3% of 330,000 active;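 active = inhibition of at least 50% at 8 µM in the primary screen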
Target sequence (O15151 whole entry, looked up): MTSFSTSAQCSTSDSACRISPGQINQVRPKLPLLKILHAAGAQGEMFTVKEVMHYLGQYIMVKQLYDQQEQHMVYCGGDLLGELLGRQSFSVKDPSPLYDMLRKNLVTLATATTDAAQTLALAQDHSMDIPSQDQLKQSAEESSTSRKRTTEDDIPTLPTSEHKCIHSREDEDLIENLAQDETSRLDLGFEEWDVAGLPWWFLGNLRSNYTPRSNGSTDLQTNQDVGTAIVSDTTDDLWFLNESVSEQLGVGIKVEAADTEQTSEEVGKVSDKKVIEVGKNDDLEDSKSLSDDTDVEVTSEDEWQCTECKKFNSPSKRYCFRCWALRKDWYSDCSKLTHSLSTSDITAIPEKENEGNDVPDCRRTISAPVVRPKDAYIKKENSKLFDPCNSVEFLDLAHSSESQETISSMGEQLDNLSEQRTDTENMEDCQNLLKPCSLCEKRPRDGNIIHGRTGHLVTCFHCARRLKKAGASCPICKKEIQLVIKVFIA
Target sequence (Q00987 whole entry, looked up): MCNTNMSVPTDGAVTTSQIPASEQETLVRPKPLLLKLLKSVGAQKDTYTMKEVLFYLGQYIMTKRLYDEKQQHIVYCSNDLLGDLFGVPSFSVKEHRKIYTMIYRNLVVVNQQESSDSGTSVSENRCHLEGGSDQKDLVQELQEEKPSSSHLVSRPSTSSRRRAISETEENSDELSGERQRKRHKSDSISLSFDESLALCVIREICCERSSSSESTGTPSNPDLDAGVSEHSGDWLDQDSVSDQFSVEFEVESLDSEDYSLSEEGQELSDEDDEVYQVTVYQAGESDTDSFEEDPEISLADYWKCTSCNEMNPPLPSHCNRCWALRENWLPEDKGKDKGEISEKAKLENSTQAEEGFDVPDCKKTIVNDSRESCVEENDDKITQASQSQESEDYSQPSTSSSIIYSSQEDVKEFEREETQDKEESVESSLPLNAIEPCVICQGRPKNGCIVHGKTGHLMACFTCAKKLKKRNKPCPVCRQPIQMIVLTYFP
Gli-Sufu antag = Gli-Sufu pathway antagonism; Sufu-KO-LIGHT fibroblasts, Gli luciferase reporter luminescence; inhibition, % at 5 µM; AID 588413; 0.74% of 340,000 active;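 active = inhibition above about 55%, limit read from the data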;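 note: 0% = DMSO-treated cells and 100% = wells with medium but no cells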
CSC inhib = cancer stem cell inhibition. 1.1% of 300,000 active. inhibition, % at 7.5 µM. cancer stem cell-like cells viability, luminescence. AID 2717; in the data active = inhibition above about 75%; tested in HMLE shEcad cells
Gli-Sufu confirm = confirmation of Gli-SUFU pathway antagonists | 40% of 2,500 active | inhibition, % at 5 µM | AID 602428 | Sufu-KO-LIGHT cells, Gli luciferase reporter, luminescence | shares compounds with Gli-Sufu antag;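 active = mean inhibition at 5 µM reaching about 45%, limit read from the data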;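 note: plate controls were DMSO-treated cells for no effect and wells lacking cells for full effect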
SufuKO cytotox = counter-screen for Gli-SUFU antagonists: cytotoxicity; shares compounds with Gli-Sufu antag; AID 651994; 32% of 2,500 active; Sufu-KO-LIGHT cells cytotoxicity, ATP luminescence; cytotoxicity, % at 5 µM;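 active = mean cytotoxicity at 5 µM above about 25%, limit read from the data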;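 note: cells exposed to compound overnight for roughly 16 to 18 hours; plate controls were DMSO wells with cells for no effect and medium without cells for full effect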
Wnt3a counter = counter-screen for Gli-SUFU antagonists: Wnt3a reporter inhibition. Wnt-LIGHT cells, Wnt3a-driven luciferase reporter, luminescence. inhibition, % at 6.25 µM. AID 651995. shares compounds with Gli-Sufu antag. 20% of 2,500 active;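 active = mean inhibition above about 25%, limit read from the data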
An asterisk follows results filed as active; . = no result given. Only some compounds are listed: those with a hit (about 4.5% of all), similar ones and a draw of the others.

SMILES	697 NFkB inh	Jurkat NFkB inh	aSyn UTR inh	Mdm2-MdmX inh	Gli-Sufu antag	CSC inhib	Gli-Sufu confirm	SufuKO cytotox	Wnt3a counter
O=C(/C=C/c1ccc(Cl)cc1)Nc1nccs1	.	.	-38	.	-172	.	.	.	.
O=C(CN1CCOc2ccccc21)N1CCN(c2cccc(Cl)c2)CC1	2	2	-11	7	61*	-2	20	10	-17
Nc1ccccc1SSc1ccccc1N	-28	-16	-12	25	1	-2	.	.	.
O=C(Cn1cnc2ccccc21)Nc1cccc(S(=O)(=O)N2CCCC2)c1	-1	28	.	-12	54	0	53*	14	17
COC(=O)CCCn1nc(NC(=O)COc2ccc(F)cc2)cc1C	-2	5	-10	-11	-5	-6	.	.	.
CC1(C)CC(=O)C2=C(C1)Nc1ccccc1NC2c1cccs1 (centres undefined)	13	-7	-11	10	58*	-16	21	8	-1
CCCCc1ncc(CN2CCC(CC3CCCCO3)(C(=O)OCC)CC2)[nH]1 (centres undefined)	-21	-16	-13	15	29	-3	.	.	.
Cc1ccc(-c2cc(C(=O)NCc3ccco3)no2)cc1	-85	-83	-154	-51	-64	-5	.	.	.
Cc1cccc(-n2ncc3c2CCCC3NC(=O)Cc2c(C)noc2C)c1C (centres undefined)	-17	27	-1	30	59*	-6	29	31*	7
CC(=O)NC(CCS(C)(=O)=O)C(=O)Nc1cc(C)ccc1C (centres undefined)	11	7	2	-4	54	-15	10	7	-11
C=C(C)C(O)Cc1c(OC)ccc(C(=O)/C=C/c2ccc(O)cc2)c1O (centres undefined)	-4	-5	.	40	-14	.	.	.	.
O=C(C[C@H]1C/C=C\C[C@@H](Cc2ccc(F)cc2)C(=O)O[C@H](c2ccccc2)CNC1=O)NCCO	16	19	.	20	3	-9	.	.	.
Cn1c(Cc2csc(N)n2)nnc1SCC(=O)NCc1ccccc1	-3	-12	24	12	95*	2	4	2	-17
COCCN(Cc1cc2c(C)cc(C)cc2nc1Cl)C(=O)c1ccccc1F	-14	0	23	12	58*	-16	26	15	-27
Fc1ccccc1Oc1nc(-c2ccncc2)nc2ccccc12	-32	-4	12	34	1	20	.	.	.
Cc1cc(C)nc(N/N=C2/CCCC/C2=C\c2ccccc2)n1	-44	-9	15	9	74*	4	30	3	-4
CCOc1ccccc1N(C)S(=O)(=O)c1ccc2c(c1)CC(C)N2C(=O)C1CC1 (centres undefined)	-20	3	21	32	60*	32	16	12	-46
CCc1nc(CN2CCCC(C(=O)c3ccc4c5c(cccc35)CC4)C2)c(C)[nH]1 (centres undefined)	-12	7	31	40	52	16	15	6	-44
CCOC(=O)Cn1c(COc2ccccc2OC)[n+](C)c2ccccc21	3	8	-1	32	52	-15	18	14	18
O=C(O)c1ccccc1-c1ccccc1C(=O)Nc1nc2ccccc2s1	9	-7	12	-8	-2	0	.	.	.
COc1ccc(/C=N/NC(=O)c2ccc(COc3cccc4cccnc34)cc2)cc1O	0	0	-15	-1	-39	2	.	.	.
COc1ccc(C(=O)NC(=S)Nc2ccc(N3CCOCC3)cc2)cc1Cl	4	6	-35	36	21	16	.	.	.
C=CCN1C(=O)c2ccc(C(=O)OCC(=O)N(CC)c3c(N)n(Cc4ccccc4)c(=O)[nH]c3=O)cc2C1=O	.	.	.	.	1	.	.	.	.
O=C(CCCn1nnnc1CN1CCOCC1)N1CCC(c2ccc(F)cc2)C1 (centres undefined)	-28	-9	5	-3	97*	0	21	10	-27
Cc1ccc(C[n+]2cccc(-c3ccccc3)c2)c(C)c1	28	19	-9	4	84*	22	84*	21	56*
SMILES	697 NFkB inh	Jurkat NFkB inh	aSyn UTR inh	Mdm2-MdmX inh	Gli-Sufu antag	CSC inhib	Gli-Sufu confirm	SufuKO cytotox	Wnt3a counter
C/C(=N\Nc1nc2ccccc2s1)c1ccc2c(c1)OCO2	-48	-64	-176	-133	-34	0	.	.	.
S=C(Nc1cccnc1)NC1CCCC1	1	-3	23	32	59*	-2	6	6	4
O=C(c1ccccc1)N1CCN(CC#Cc2ccccc2)CC1	-39	-18	-66	-2	99*	4	-6	16	-38
CC1CC(C)CN(CCOc2ccc(Br)cc2)C1 (centres undefined)	-3	-2	-3	-2	10	45	.	.	.
CC(NC(=O)c1cccc(S(=O)(=O)N2CCN(C)CC2)c1)C1CC2CCC1C2 (centres undefined)	17	4	5	-13	58*	-11	16	12	-31
Cn1c(O)c(N=NC(=O)c2cccc(S(=O)(=O)N3CCCCC3)c2)c2ccccc21	-6	8	17	4	-1	23	.	.	.
Clc1ccc(/C=C\c2nccc3c2[nH]c2ccccc23)cc1	.	.	-10	.	-5	.	.	.	.
O=C(NCc1ccc2c(c1)OCO2)c1nc(Cn2cc([N+](=O)[O-])cn2)no1	10	8	4	1	54	6	11	-10	-3
O=C(c1cc2nc(-c3ccc(F)cc3)cc(C(F)(F)F)n2n1)N1CCCCC1c1cccnc1 (centres undefined)	-59	28	18	29	67*	1	64*	32*	22
CN1/C(=C\C(=O)COC(=O)Cn2nnc(-c3ccccc3)n2)C(C)(C)c2ccccc21	-18	14	31	17	71*	-12	68*	43*	34*
CCOc1cc(C(=O)OCc2cccc(OC)c2OC)ccc1OCC(=O)N1CCOCC1	-29	-54	-4	6	71*	11	26	10	-3
CCCN(CCC)S(=O)(=O)c1ccc(C(=O)Nc2nnc(CSC)o2)cc1	1	11	13	31	-2	37	.	.	.
Cc1[nH]c2ccccc2c1[C@H]1[C@@H](CC#N)C1(C)C	13	-1	1	10	51	4	22	5	-6
CC1=NCCN1S(=O)(=O)c1cc(Cl)ccc1Cl	2	1	-28	10	56*	-4	23	17	-3
